Test results taken from PubChem BioAssay.
Calls of active or inactive are those of the source.

Legend:
[1] = binders of probe aFSTL3 on microarray, primary screen, stem cell growth factor project, biochemical, small-molecule microarray, fluorescence 635/667 (AID 1064); conditions: higher = more signal;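 note: measures binding of the biotinylated anti-FSTL3 antibody to printed compounds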
[2] = binders from COS7 lysate, DM2A8 probe, primary screen, torsin A project, cell lysate, small-molecule microarray, fluorescence 635/667 (AID 1065); conditions: higher = more signal, COS7 lysate expressing mutant human TOR1A
[3] = binders of probe aFGF2 on microarray, primary screen, stem cell growth factor project, biochemical, small-molecule microarray, fluorescence 635/667 (AID 1067); conditions: higher = more signal;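 note: measures binding of biotinylated aFGF2 protein to printed compounds on slides; z-score merges feature fluorescence and signal-to-noise across triplicate slides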
[4] = binders of probe aFGF10 on microarray, primary screen, stem cell growth factor project, biochemical, small-molecule microarray, fluorescence 635/667 (AID 1071); conditions: higher = more signal;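 note: score merges 667 nm spot intensity and signal to noise from triplicate slides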
[5] = target: Neurogenic locus notch homolog protein 2 (Homo sapiens) (UniProt Q04721); test: Notch2 binders on small-molecule microarrays, primary screen, biochemical, small-molecule microarray, 635 nm fluorescence, stem cell growth factors (AID 1073); conditions: Notch2 binding, higher = more signal
[6] = target: Pro-neuregulin-1, membrane-bound isoform (Homo sapiens) (UniProt Q02297); test: NRG1 binders on small-molecule microarrays, primary screen, psychiatric disease protein project, biochemical, small-molecule microarray, fluorescence 635/667 (AID 1075); conditions: NRG1 binding, 635 nm fluorescence, higher = more signal;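 note: score combines 667 nm spot fluorescence with signal to noise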
[7] = system: Neuregulin-1 EGF-like domain; test: binders of neuregulin-1 EGF-like domain, primary screen, biochemical, small-molecule microarray, 635 nm fluorescence (AID 1081); conditions: small-molecule microarray binding, higher = more signal;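 note: binding of the protein to compounds printed on small-molecule microarray slides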
[8] = FRG1 promoter luciferase signal modulators, primary screen, FRG1 inhibition for FSHD, cell-based, C2C12 myotubes, firefly/Renilla luciferase, luminescence (AID 1084); conditions: higher = more signal, called active from +8 up or from −8 down
[9] = binders of probe aFST on microarray, primary screen, stem cell growth factor project, biochemical, small-molecule microarray, fluorescence 635/667 (AID 1086); conditions: higher = more signal;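 note: score merges 667 nm fluorescence with signal-to-noise of each printed compound spot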
[10] = binders of probe aHhip on microarray, primary screen, stem cell growth factor project, biochemical, small-molecule microarray, fluorescence 635/667 (AID 1087); conditions: higher = more signal;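 note: score merges spot fluorescence at 667nm with spot signal to noise ratio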

Chain of Neurogenic locus notch homolog protein 2 (Homo sapiens) (Q04721 whole entry, looked up, canonical isoform): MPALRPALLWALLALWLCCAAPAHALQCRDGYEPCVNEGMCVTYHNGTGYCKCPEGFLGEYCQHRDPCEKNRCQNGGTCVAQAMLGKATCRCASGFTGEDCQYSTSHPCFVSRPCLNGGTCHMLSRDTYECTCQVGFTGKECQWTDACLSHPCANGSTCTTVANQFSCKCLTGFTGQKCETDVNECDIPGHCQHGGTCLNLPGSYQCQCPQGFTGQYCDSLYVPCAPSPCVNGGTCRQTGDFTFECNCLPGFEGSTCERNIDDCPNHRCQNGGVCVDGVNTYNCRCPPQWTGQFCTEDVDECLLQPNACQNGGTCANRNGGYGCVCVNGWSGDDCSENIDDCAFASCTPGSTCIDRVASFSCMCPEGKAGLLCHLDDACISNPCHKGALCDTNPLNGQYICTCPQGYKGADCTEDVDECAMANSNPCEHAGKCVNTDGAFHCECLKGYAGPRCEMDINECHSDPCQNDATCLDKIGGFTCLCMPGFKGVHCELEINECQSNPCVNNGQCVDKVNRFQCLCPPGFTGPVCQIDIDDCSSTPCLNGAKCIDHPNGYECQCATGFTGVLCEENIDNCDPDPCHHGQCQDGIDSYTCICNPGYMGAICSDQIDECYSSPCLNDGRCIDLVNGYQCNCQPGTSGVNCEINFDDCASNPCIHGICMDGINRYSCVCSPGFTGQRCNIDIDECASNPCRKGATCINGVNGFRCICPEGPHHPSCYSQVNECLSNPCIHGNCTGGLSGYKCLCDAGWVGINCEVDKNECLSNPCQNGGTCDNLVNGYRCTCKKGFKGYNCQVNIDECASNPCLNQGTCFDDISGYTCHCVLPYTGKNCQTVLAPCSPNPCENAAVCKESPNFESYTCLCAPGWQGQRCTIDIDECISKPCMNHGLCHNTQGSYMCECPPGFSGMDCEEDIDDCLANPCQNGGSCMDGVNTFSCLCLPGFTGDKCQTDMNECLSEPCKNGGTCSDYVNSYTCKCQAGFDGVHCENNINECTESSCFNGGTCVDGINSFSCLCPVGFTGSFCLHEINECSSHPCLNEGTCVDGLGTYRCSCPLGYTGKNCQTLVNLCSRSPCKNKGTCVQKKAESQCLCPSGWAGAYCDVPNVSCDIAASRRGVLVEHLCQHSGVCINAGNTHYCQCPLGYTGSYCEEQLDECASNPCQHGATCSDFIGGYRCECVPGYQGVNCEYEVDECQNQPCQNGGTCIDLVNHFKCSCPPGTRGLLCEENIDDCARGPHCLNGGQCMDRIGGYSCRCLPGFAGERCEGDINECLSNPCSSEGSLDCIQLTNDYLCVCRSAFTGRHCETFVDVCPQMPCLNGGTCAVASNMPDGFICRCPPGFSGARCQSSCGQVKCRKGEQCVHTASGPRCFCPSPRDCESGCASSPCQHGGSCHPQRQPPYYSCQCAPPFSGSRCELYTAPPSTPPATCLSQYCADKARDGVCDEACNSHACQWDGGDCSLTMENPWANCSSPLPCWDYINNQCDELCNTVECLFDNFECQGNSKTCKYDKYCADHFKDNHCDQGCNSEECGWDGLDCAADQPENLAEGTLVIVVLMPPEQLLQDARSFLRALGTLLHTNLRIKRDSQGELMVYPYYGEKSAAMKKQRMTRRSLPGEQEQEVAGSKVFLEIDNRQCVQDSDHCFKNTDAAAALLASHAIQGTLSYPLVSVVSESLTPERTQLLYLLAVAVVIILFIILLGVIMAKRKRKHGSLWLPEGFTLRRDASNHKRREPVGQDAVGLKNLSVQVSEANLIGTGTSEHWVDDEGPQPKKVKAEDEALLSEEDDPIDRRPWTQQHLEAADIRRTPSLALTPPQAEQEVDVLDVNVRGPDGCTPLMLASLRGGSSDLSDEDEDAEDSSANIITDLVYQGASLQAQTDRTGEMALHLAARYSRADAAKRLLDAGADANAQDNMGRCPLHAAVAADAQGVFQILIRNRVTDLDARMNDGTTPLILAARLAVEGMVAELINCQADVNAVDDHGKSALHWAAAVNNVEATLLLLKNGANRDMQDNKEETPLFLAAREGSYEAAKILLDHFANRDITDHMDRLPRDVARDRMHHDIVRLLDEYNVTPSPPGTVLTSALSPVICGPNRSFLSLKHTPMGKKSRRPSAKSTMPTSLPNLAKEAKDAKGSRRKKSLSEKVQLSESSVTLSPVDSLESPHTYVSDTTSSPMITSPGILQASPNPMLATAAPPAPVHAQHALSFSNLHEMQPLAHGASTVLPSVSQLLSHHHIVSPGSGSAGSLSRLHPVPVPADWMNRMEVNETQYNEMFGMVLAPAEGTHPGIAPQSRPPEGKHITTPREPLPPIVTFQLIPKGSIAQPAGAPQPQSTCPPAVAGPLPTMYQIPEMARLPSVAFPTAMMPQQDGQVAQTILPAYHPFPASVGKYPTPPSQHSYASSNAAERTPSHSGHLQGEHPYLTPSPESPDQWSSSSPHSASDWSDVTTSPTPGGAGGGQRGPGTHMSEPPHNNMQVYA
Chain of Pro-neuregulin-1, membrane-bound isoform (Homo sapiens) (Q02297 whole entry, looked up, the tested form may be a part, canonical isoform): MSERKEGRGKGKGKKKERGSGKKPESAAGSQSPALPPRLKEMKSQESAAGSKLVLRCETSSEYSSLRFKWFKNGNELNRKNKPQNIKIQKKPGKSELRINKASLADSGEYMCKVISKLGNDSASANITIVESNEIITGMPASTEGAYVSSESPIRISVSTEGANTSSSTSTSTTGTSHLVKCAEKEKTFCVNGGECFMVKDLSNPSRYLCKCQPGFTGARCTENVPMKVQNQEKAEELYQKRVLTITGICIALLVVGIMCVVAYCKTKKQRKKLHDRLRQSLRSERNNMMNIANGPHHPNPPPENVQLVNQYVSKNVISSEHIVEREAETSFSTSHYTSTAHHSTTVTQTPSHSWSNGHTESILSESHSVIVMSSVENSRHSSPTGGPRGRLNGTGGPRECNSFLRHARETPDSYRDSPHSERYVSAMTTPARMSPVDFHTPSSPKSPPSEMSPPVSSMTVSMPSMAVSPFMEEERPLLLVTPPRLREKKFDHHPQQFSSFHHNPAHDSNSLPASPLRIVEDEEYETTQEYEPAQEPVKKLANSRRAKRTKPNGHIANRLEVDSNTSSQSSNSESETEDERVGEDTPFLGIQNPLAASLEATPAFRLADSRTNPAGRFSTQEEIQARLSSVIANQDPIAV

Compound	composite z-score [1]	composite z-score [2]	composite z-score [3]	composite z-score [4]	composite z-score [5]	composite z-score [6]	composite z-score [7]	z-score [8]	composite z-score [9]	composite z-score [10]
[N-]=[N+]=NCc1ccccc1C[C@@]1(C(=O)NCC(O)CO)N=C(c2ccc(OCCCO)cc2)O[C@@H]1c1ccccc1 (stereo not given in full)	1.03	0.0102	-0.0459	0.206	0.111	0.768	0.952	-1.26 (inactive)	-0.12	-0.132
C=CCC(OC(C)=O)[C@@H]1[C@@H](N(Cc2ccc(-c3cccc(C(F)(F)F)c3)o2)C(=O)c2cccc3ccccc23)c2cc(OCCCO)ccc2N1C(=O)Cc1ccc2ccccc2c1 (stereo not given in full)	-0.0817	-0.261	-0.152	0.2	-0.35	0.376	0.109	0.3 (inactive)	0.214	-0.199
NC(=O)NCC#Cc1ccc2c(c1)[C@]1(C(=O)N2)[C@H](C(=O)O)[C@H]2C(=O)O[C@H](c3ccccc3)[C@H](c3ccccc3)N2[C@@H]1c1ccc(O)cc1	2.62	-0.0893	-0.0098	-0.135	0.053	0.441	-0.293	1.5 (inactive)	1.83	0.182
O=C1O[C@@H](c2ccccc2)[C@@H](c2ccccc2)N2[C@@H](c3ccccc3OCCO)[C@]3(C(=O)Nc4ccccc43)[C@@H](C(=O)O)[C@H]12	-0.229	-0.0324	0.0301	0.551	0.522	1.57	1.12	-1.84 (inactive)	-0.0073	0.0524
COC(=O)[C@@]1(Cc2ccc(OC)cc2)[C@H]2c3cc(C(=O)N4CCCC4)n(CCSCCO)c3C[C@H]2CN1C(=O)c1ccccc1	0.32	-0.399	0.46	0.651	1.69	1.86	1.4	-0.15 (inactive)	1.3	0.455
CC(=O)Nc1cc(Br)ccc1C(=O)NCc1ccccc1	-0.16	-0.0459	0.0213	-0.0284	0.359	0.685	1.23	0.0163 (inactive)	-0.0314	-0.226
CS(=O)(=O)CCOC(=O)C1=CC(CCCO)=CC(c2ccc(CN3CCCC3)cc2)N(Cc2cccc(OC(F)(F)F)c2)C=C1C(=O)OCCS(C)(=O)=O (stereo not given)	0.384	0.851	0.0036	0.952	0.978	0.691	0.909	0.173 (inactive)	0.66	0.154
Cc1ccc(C2C3C(=O)CC4C(=O)N(c5ccccc5)C(=O)C4C3CN2S(=O)(=O)c2ccc(C)cc2)cc1 (stereo not given)	0.469	0.204	0.292	0.59	1.57	1.25	1.32	0.0035 (inactive)	1.58	0.365
COCCOC(=O)N1C(=O)[C@@]2(c3cc(C#CC4=CCCCC4)ccc31)[C@H](c1ccc(OCCO)cc1)N1[C@H](c3ccccc3)[C@H](c3ccccc3)OC(=O)[C@H]1[C@@H]2C(=O)N1CCc2cc(OC)c(OC)cc2C1	-0.16	0.36	-0.0242	0.666	1.43	0.395	1.15	-0.211 (inactive)	0.596	-0.0994
CN(C)CCCC[C@@H]1NC(=O)[C@H]2C[C@@H](C(=O)NCCCCCN)[C@@H](c3cccc(OCCO)c3)N2C1=O	1.88	2.19	0.269	0.558	1.12	2.28	1.3	-0.0269 (inactive)	1.75	1.16
CN(C)C(=O)[C@]1(Cc2ccccc2)N=C(c2ccc(OCCCO)cc2)O[C@@H]1c1ccccc1N=[N+]=[N-]	0.303	0.746	0.0797	0.618	1.33	1.56	1.13	0.336 (inactive)	0.532	0.0749
C=C(CCCC)/C(=C/C[C@@H](OC(C)=O)c1cccc(OCCO)c1)c1cnc2ccccc2c1	-0.0295	0.314	-0.0015	0.0122	0.249	0.122	0.274	-0.269 (inactive)	0.219	0.235
COC(=O)[C@]1(CCC(=O)OC(C)(C)C)N=C(c2ccc(OCCCO)cc2)O[C@@H]1c1ccccc1	1.11	-0.522	0.0679	-0.87	-0.668	0.791	1.14	-2.62 (inactive)	-0.159	-0.233
O=C1NC(=O)C2C1C=CC(C(O)c1ccc(-c3ccccc3)s1)N2Nc1ccc(Cl)cc1Cl (stereo not given)	0.0065	0.285	0.107	0.297	1.21	1.48	0.706	2.38 (inactive)	1.16	-0.0645
CC(C)CCC[C@@H](C)[C@H]1CC[C@@]2(C)C3=C(CC[C@]12C)[C@@]1(C)CC[C@H](OC(=O)c2ccc(C(F)(F)F)nc2)C(C)(C)C1CC3 (stereo not given in full)	-0.438	0.441	-0.103	0.312	0.443	-0.323	0.198	-1.46 (inactive)	-0.108	0.223
CC(C)(C)OC(=O)CC[C@]1(C(=O)NCCN2CCOCC2)COC(c2ccc(OCCCO)cc2)=N1	-0.254	0.883	0.0569	0.691	0.361	1.33	1.41	-0.783 (inactive)	0.519	0.0623
C#CCN1[C@H](/C=C/C2CC2)[C@H](Cc2ccccc2)OC(=O)[C@@H]1Cc1ccccc1	-0.413	0.241	-0.144	-0.0377	-0.343	0.153	0.524	-4.01 (inactive)	-0.0168	0.0373
OCC1C=C(/C=C/c2ccccc2)CN1Cc1ccccc1Br (stereo not given)	-0.337	0.422	0.0619	0.979	1.42	0.808	0.331	-1.8 (inactive)	0.379	-0.136
CC(C)[Si](C#CCCCC#N)(O[C@H](c1ccccc1)c1cn(Cc2cccc(Cl)c2)nn1)C(C)C	-0.37	0.558	-0.104	0.689	0.799	-0.0808	0.603	-1.04 (inactive)	0.624	0.136
O=C(CS)NCCCCCNC(=O)[C@@H]1C[C@@H]2C(=O)NCC(=O)N2[C@@H]1c1ccc(O)cc1	-0.0188	0.654	-0.11	0.0152	-0.966	0.317	1.39	0.111 (inactive)	-0.155	-0.0003
C=C(/C(=C/C[C@H](OC(=O)c1ccncc1)c1ccc(OCCO)cc1)c1cc(C(=O)OC)ccc1OC)C(C)C	-0.0836	0.362	-0.134	0.607	-0.478	0.892	0.781	6.19 (inactive)	0.87	-0.0994
O=C(NC1CC1)[C@@H]1c2ccccc2C(=O)N(C2Cc3ccccc3C2)[C@H]1c1ccc(CO)cc1	-0.549	0.847	-0.0618	0.139	1.01	0.639	0.807	-0.838 (inactive)	0.325	1.38
COCCOC(=O)N1C(=O)[C@@]2(c3cc(C#CC4(O)CCCCCC4)ccc31)[C@H](C(=O)Nc1nc3ccccc3s1)[C@H]1C(=O)O[C@H](c3ccccc3)[C@H](c3ccccc3)N1[C@@H]2c1ccc(OCCO)cc1	-0.568	0.392	-0.083	0.797	1.07	0.727	1.15	4.24 (inactive)	0.277	0.0749
